Experimental data taken from PubChem BioAssay (Tox21).
Records with an inconclusive call do not appear. Entries that show only a call come without a potency. Activity calls are given as the source filed them. The call rests on the fitted dose curve; in most records, active means well fitted curve in the direction sought with a large enough effect in the repeat runs; inconclusive means weak or mixed curves; inactive means no such curve, though single readings can be large; an effect the other way counts as inactive or inconclusive.

How the values were obtained:
[1] = biological target: Cytochrome P450 2D6 (Homo sapiens) (UniProt P10635); test: Cytochrome P450 Family 2 Subfamily D Member 6 (CYP2D6) small molecule antagonists: luciferase reporter qHTS assay (AID 1671196); conditions: P450-Glo CYP2D6 enzyme assay, luciferin luminescence, 1 h; series mostly up to 115 µM; further: nearly all actives have a fitted effect of over 50% in size; further: potency means the concentration at half of the fitted maximal effect
In short: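 Luminescence (RLU), read 20 min after detection reagent, indicated CYP2D6 conversion of proluciferin to luciferin during a 1 h NADPH-dependent reaction at room temperature.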

[2] = biological target: Cytochrome P450 2C19 (Homo sapiens) (UniProt P33261); test: Cytochrome P450 Family 2 Subfamily C Member 19 (CYP2C19) small molecule antagonists: luciferase reporter qHTS assay (AID 1671197); conditions: P450-Glo CYP2C19 enzyme, luciferin luminescence, 1 h; series mostly up to 115 µM; further: nearly all actives have a fitted effect of over 65% in size; further: potency means the concentration at half of the fitted maximal effect
In short: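 Relative luminescence units recorded 20 min after the detection reagent stopped a 1 h, 37C CYP2C19 reaction on proluciferin substrate, which was started by NADPH regeneration following 10 min room-temperature compound preincubation; ketoconazole positive control.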

[3] = biological target: Cytochrome P450 2C9 (Homo sapiens) (UniProt P11712); test: Cytochrome P450 Family 2 Subfamily C Member 9 (CYP2C9) small molecule antagonists: luciferase reporter qHTS assay (AID 1671198); conditions: P450-Glo CYP2C9 enzyme assay, luciferin luminescence; series mostly up to 115 µM; further: nearly all actives have a fitted effect of over 50% in size; further: potency means the concentration at half of the fitted maximal effect
In short: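 Enzyme-substrate mix preincubated with compound 10 min at room temperature; reaction started with NADPH regeneration solution, 1 h 37C. Luminescent luciferin product read after 20 min detection reagent.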

[4] = biological target: Cytochrome P450 1A2 (Homo sapiens) (UniProt P05177); test: Cytochrome P450 Family 1 Subfamily A Member 2 (CYP1A2) small molecule antagonists: luciferase reporter qHTS assay (AID 1671199); conditions: P450-Glo CYP1A2 enzyme, luciferin luminescence, 1 h; series mostly up to 115 µM; further: nearly all actives have a fitted effect of over 50% in size; further: potency means the concentration at half of the fitted maximal effect
In short: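 CYP1A2 turnover of a luminogenic substrate was quantified after 1 h with NADPH regeneration at room temperature. Furafylline served as positive control.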

[5] = biological target: Voltage-gated inwardly rectifying potassium channel KCNH2 (Homo sapiens) (UniProt Q12809); test: Human Ether-a-go-go-Related Gene (hERG) channel small molecule antagonists: fluorescence cell-based qHTS assay (AID 1671200); conditions: hERG-U2OS cells, FluxOR thallium flux fluorescence; series mostly up to 76.8 µM;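 further: hERG-expressing U2OS cells given a thallium stimulus after FluxOR II dye loading; nearly all actives have a fitted effect of over 50% in size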
In short: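 First, 1000 cells per well are seeded and cultured overnight at 37 C. Next, FluxOR II dye is loaded for 1 h at room temperature, protected from light. After 10 more minutes, stimulus is added and fluorescence is read.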

[6] = biological target: Cytochrome P450 3A4 (Homo sapiens) (UniProt P08684); test: Cytochrome P450 Family 3 Subfamily A Member 4 (CYP3A4) small molecule antagonists: luciferase reporter qHTS assay (AID 1671201); conditions: P450-Glo CYP3A4 enzyme, luciferin luminescence, 1 h; series mostly up to 115 µM; further: nearly all actives have a fitted effect of over 50% in size; further: potency means the concentration at half of the fitted maximal effect
In short: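 Enzyme and proluciferin substrate are mixed with test chemicals for 10 min, then NADPH regeneration system drives turnover for 1 h at room temperature. A detection reagent halts the reaction; luminescence after 20 min gives relative activity.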

Sequence of Cytochrome P450 2C19 (Homo sapiens) (P33261 whole entry, looked up): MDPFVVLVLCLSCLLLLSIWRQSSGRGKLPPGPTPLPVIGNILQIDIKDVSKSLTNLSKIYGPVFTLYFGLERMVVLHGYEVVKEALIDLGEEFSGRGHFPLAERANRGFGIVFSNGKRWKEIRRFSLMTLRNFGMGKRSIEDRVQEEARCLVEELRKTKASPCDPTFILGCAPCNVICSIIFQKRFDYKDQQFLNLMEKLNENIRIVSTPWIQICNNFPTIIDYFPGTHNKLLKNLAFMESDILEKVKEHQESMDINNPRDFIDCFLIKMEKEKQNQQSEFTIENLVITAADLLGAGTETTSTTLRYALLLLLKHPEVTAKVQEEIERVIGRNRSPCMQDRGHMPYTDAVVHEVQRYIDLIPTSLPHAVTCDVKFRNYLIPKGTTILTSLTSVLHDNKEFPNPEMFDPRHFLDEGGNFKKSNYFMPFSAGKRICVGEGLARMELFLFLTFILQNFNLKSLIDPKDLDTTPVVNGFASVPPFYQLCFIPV
Sequence of Cytochrome P450 2D6 (Homo sapiens) (P10635 whole entry, looked up): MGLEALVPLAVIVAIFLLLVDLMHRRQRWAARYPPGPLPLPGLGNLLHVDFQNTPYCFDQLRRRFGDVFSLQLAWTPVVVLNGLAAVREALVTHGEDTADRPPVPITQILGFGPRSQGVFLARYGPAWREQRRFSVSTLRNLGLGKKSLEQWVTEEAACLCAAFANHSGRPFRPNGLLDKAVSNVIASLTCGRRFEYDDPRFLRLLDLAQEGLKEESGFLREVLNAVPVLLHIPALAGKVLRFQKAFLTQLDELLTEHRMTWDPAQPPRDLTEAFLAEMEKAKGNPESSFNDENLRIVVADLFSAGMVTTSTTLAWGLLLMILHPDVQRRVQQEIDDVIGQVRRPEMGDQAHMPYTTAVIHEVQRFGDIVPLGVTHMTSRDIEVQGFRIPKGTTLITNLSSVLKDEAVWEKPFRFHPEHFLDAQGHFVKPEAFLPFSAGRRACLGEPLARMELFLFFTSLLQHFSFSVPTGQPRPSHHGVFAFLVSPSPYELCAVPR
Sequence of Cytochrome P450 3A4 (Homo sapiens) (P08684 whole entry, looked up): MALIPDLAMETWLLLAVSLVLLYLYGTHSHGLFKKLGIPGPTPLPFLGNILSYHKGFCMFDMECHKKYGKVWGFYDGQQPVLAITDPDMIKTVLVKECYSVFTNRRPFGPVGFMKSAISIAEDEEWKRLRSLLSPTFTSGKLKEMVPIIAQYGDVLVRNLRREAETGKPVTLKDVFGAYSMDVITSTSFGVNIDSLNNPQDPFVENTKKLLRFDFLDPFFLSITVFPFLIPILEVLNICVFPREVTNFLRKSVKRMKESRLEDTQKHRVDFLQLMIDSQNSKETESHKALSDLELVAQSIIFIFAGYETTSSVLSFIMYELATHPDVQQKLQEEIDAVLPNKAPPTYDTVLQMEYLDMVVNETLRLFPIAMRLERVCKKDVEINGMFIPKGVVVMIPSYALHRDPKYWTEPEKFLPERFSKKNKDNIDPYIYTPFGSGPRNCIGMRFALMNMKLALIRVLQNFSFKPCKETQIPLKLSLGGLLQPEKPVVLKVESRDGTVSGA
Sequence of Voltage-gated inwardly rectifying potassium channel KCNH2 (Homo sapiens) (Q12809 whole entry, looked up): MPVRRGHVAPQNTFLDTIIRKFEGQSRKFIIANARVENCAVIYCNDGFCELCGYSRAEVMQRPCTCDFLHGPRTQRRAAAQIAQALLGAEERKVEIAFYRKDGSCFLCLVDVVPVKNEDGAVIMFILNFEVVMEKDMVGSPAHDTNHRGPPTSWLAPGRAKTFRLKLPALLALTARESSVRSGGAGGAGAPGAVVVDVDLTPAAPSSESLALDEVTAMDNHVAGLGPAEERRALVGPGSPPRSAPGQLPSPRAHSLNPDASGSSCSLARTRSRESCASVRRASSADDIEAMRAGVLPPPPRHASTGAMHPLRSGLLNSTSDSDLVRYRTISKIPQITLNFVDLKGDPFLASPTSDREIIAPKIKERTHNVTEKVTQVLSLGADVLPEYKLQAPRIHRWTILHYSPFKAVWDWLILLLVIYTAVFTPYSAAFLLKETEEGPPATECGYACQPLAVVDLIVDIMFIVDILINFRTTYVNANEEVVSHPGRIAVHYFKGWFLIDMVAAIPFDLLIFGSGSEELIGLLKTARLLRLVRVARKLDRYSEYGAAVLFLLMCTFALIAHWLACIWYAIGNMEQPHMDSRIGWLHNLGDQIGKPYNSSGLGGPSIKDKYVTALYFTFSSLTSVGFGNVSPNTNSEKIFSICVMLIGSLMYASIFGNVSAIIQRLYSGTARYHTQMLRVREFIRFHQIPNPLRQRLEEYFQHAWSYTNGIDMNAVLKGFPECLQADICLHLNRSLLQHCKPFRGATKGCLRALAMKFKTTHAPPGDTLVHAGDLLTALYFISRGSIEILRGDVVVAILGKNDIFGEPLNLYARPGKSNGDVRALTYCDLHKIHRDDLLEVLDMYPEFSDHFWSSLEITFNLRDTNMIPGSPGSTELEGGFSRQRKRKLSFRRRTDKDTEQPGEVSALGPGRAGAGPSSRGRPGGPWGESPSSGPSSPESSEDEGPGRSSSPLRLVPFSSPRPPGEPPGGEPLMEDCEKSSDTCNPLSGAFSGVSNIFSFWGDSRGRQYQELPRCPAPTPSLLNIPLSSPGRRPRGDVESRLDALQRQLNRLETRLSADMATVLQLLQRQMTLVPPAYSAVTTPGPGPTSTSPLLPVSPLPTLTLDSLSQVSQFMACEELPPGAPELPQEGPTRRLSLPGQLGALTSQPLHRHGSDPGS
Sequence of Cytochrome P450 2C9 (Homo sapiens) (P11712 whole entry, looked up): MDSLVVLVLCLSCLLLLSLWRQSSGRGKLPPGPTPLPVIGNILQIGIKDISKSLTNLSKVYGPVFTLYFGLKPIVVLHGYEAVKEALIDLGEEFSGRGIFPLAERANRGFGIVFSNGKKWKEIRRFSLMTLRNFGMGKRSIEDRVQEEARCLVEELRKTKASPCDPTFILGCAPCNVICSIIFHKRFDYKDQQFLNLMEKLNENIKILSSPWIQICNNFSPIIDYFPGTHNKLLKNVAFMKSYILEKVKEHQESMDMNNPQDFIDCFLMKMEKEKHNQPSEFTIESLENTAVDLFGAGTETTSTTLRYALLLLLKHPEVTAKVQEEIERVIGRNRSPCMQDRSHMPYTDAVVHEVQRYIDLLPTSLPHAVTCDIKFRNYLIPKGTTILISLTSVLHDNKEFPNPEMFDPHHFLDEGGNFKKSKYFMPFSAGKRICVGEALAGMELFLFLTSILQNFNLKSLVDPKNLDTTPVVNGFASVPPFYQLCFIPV
Sequence of Cytochrome P450 1A2 (Homo sapiens) (P05177 whole entry, looked up): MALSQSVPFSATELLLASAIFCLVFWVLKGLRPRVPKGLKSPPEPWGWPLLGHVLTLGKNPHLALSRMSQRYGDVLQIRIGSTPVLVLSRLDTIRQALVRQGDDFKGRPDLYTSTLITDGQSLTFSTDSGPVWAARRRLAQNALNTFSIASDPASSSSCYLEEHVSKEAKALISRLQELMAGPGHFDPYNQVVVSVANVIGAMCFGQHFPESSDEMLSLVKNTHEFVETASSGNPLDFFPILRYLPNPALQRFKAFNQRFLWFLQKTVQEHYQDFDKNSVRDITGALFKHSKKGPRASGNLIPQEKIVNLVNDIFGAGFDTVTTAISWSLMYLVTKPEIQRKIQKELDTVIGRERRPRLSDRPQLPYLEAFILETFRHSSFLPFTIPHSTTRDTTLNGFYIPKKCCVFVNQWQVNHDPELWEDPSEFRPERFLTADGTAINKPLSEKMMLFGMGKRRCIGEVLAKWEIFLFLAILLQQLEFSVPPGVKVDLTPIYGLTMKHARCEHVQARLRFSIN

Row | SMILES | Potency [1] | Potency [2] | Potency [3] | Potency [4] | Potency [5] | Potency [6]
1 | CCN(CC)CCNC(=O)c1cc(Cl)c(N)cc1OC | 7.76 µM (active) | inactive | inactive | inactive | inactive | –
2 | CCCOC(=O)c1c(Cl)c(Cl)c(Cl)c(Cl)c1C(=O)OCCC | inactive | 7.1 µM (active) | 17.8 µM (active) | 2.24 µM (active) | inactive | –
3 | CCOC(=O)c1c(N)sc2c1CCN(Cc1ccccc1)C2 | 0.0219 µM (active) | 0.871 µM (active) | 3.47 µM (active) | 15.5 µM (active) | – | –
4 | CC(C)(O)c1coc(S(=O)(=O)NC(=O)Nc2c3c(cc4c2CCC4)CCC3)c1 | inactive | 35.6 µM (active) | 25.2 µM (active) | 17.8 µM (active) | inactive | –
5 | O=C(O)CCS | inactive | inactive | inactive | inactive | inactive | inactive
6 | Nc1ccc(S(=O)(=O)NCc2ccccc2)cc1 | inactive | 2.19 µM (active) | inactive | inactive | inactive | –
7 | Cc1c(C2(c3cc(Br)c(O)c(Br)c3C)OS(=O)(=O)c3ccccc32)cc(Br)c(O)c1Br | 24.4 µM (active) | 15.4 µM (active) | 10.9 µM (active) | 13.7 µM (active) | inactive | –
8 | COc1ccc(C(=O)NCc2ccc(OCCN(C)C)cc2)cc1OC | inactive | inactive | inactive | inactive | inactive | –
9 | C/C(C=O)=C\c1ccccc1 | inactive | inactive | inactive | inactive | inactive | inactive
10 | O=C1OC(=O)c2c(Br)c(Br)c(Br)c(Br)c21 | inactive | inactive | inactive | inactive | inactive | inactive
11 | CCC(CO)(CO)[N+](=O)[O-] | inactive | inactive | inactive | inactive | inactive | inactive
12 | Cc1cc(CCC(=O)OCCOCCOCCOC(=O)CCc2cc(C)c(O)c(C(C)(C)C)c2)cc(C(C)(C)C)c1O | 9.78 µM (active) | 2.76 µM (active) | 0.617 µM (active) | inactive | inactive | 2.46 µM (active)
13 | CC[C@H]1OC(=O)[C@H](C)[C@@H](O[C@H]2C[C@@](C)(OC)[C@@H](O)[C@H](C)O2)[C@H](C)[C@@H](O[C@@H]2O[C@H](C)C[C@H](N(C)C)[C@H]2O)[C@](C)(O)C[C@@H](C)/C(=N\OCOCCOC)[C@H](C)[C@@H](O)[C@]1(C)O | inactive | inactive | inactive | inactive | inactive | 3.33 µM (active)
14 | Cc1cc([N+](=O)[O-])ccc1N | 31.3 µM (active) | 35.1 µM (active) | 39.4 µM (active) | 3.51 µM (active) | inactive | inactive
15 | COC1CCC=CO1 (centres undefined) | inactive | inactive | inactive | inactive | inactive | inactive
16 | Oc1cccc2[nH]ccc12 | 15.5 µM (active) | inactive | 15.5 µM (active) | inactive | inactive | inactive
17 | CC[C@@H](CO)NCCN[C@@H](CC)CO | inactive | inactive | inactive | inactive | inactive | inactive
18 | COc1ccc(-n2nc(C(F)F)cc2-c2ccc(S(C)=O)cc2)cc1 (centres undefined) | 35.6 µM (active) | 2 µM (active) | 31.7 µM (active) | 31.7 µM (active) | inactive | 31.7 µM (active)
19 | Cc1c[nH]c2ccccc12 | inactive | inactive | inactive | 14.4 µM (active) | inactive | inactive
20 | CC(=O)OCCC(C)CC(C)(C)C (centres undefined) | 71 µM (active) | inactive | inactive | inactive | inactive | inactive
21 | O=S(=O)(O)CO | inactive | 35.1 µM (active) | inactive | 31.3 µM (active) | inactive | inactive
22 | C[C@@H]1C[C@H]2[C@@H]3CCC4=CC(=O)C=C[C@]4(C)[C@@]3(F)[C@@H](O)C[C@]2(C)[C@@]1(O)C(=O)COP(=O)(O)O | inactive | inactive | inactive | inactive | inactive | inactive
23 | CC(=O)OCC(C)C | inactive | inactive | inactive | inactive | inactive | inactive
24 | Nc1ccn([C@H]2CS[C@@H](CO)O2)c(=O)n1 | inactive | inactive | inactive | inactive | inactive | inactive
25 | CC(=O)N[C@@H](Cc1ccc(O)cc1)C(=O)O | inactive | inactive | inactive | inactive | inactive | inactive
26 | O=CNNC=O | inactive | inactive | inactive | inactive | inactive | inactive
27 | O=C1c2ccccc2C(=O)c2c(O)ccc(O)c21 | inactive | inactive | inactive | 3.17 µM (active) | inactive | inactive
